Results taken from the supplement of paper PMC6555819.

Columns and labels:
Test in all cases: PBM binding z-score (relative to random genomic background probes); higher = stronger binding; sequences stand for … in GC…GCGATTGACAGCGTAGAATGAAGG
[1] = test system: RARb homodimer (NR concentration 270 nM)
How it was run: (§1)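 On custom Agilent 4×180K arrays, double-stranded probes with 34-nt variable regions carried direct-repeat seeds, single-nucleotide variants, half-site ablations or random human genomic background. Ligand-free nuclear receptor dimers were applied for 1 h, and binding was read with antibodies against each partner (one per run). Binding z-scores come from regression-normalized fluorescence, with the random background probes as reference.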

[2] = test system: RARg:RXRa (NR concentration 270 nM, RXRa partner concentration 90 nM)
How it was run: as §1

[3] = test system: RARg homodimer (NR concentration 270 nM)
How it was run: as §1

[4] = test system: RXRa DBDmut IVT, anti-RXR (DBD mutation: RXRa K156A/R161A, NR concentration 90 nM)
How it was run: as §1

[5] = test system: RXRa homodimer (NR concentration 180 nM)
How it was run: as §1

[6] = test system: THRa:RXRa (NR concentration 90 nM, RXRa partner concentration 90 nM)
How it was run: as §1

[7] = test system: THRa homodimer (NR concentration 90 nM)
How it was run: as §1

[8] = test system: VDR homodimer (NR concentration 270 nM)
How it was run: as §1

Sequence | PBM binding z-score [1] | PBM binding z-score [2] | PBM binding z-score [3] | PBM binding z-score [4] | PBM binding z-score [5] | PBM binding z-score [6] | PBM binding z-score [7] | PBM binding z-score [8]
CCTTACGGGTCACTGACAGGTTATAGCTTTTGGA | 3.45 | 5.62 | 4.37 | 1.64 | 4.7 | 2.82 | 0.24 | 0.718
CAAACTAGGTCAAGGTTAAAGTCGGTTTGTGCCA | 3.76 | 4.29 | 5.18 | 1.95 | 3.67 | 3.56 | 1.82 | 1.79
CCGCCTAGGTCAGGGCCAGTATAGGAGGAACGTT | 2.62 | 2.86 | 3.33 | -0.193 | 1.74 | 2.2 | 0.59 | -0.22
TCAGACAGGTGAAGGTAAATCAGGTACGCAGTCG | 0.943 | 0.61 | 0.667 | 1.77 | 1.06 | 1.58 | 0.468 | 0.53
CCGACTGGGGCGAAGGTTACCATACTCAGTACGA | 0.751 | 0.697 | 0.405 | -0.021 | 1.12 | 0.439 | -0.242 | -0.459
TCTATTAGTTGAAGGGCAATCGACGAGTCCGTTT | 0.87 | 0.355 | 0.467 | 1.61 | 0.559 | 0.0989 | -0.0938 | 1.42
AGAATGAGCTTAAGATCAGGGAAACAGAATACAT | -0.611 | -0.159 | 0.233 | -0.641 | -0.0967 | -0.123 | -0.875 | -0.392
GCGACTGGGGCAAAGCGGGTTACCATAAGGTTGG | 0.945 | 0.446 | 0.469 | -0.587 | 0.545 | 2.47 | 0.0771 | -0.483
CGACCAAGGTCAGAGAGGTCAGTGAATGCCGAGT | 5.37 | 6.34 | 7.04 | 3.34 | 5.82 | 4.15 | 2.11 | 5.63
CGTCCAAGGTCAATGCTAGGTCAGGGAAAGCATT | 4.99 | 7.46 | 6.5 | 3.47 | 5.08 | 4.67 | 3.21 | 2.33
CGAACGAAGGCATGAGTTGATAGCAAATGCCGAT | -0.914 | -0.373 | -0.278 | -0.249 | -0.113 | -0.643 | -0.827 | -0.193
TAGCCTATGTCATTCAGGGGCCAGTATAGAAAGC | 0.708 | 1.65 | 0.547 | -0.121 | 0.203 | 0.454 | -0.611 | -0.479
TAGCCTAGGTCAGATCGGCCCAGTATACGCTATA | 1.84 | 2.5 | 3.35 | -0.434 | 1.35 | 1.98 | -0.12 | -0.474
CAAACTCGGTCACGAAAGGTCAAAGTCGAATGAC | 5.24 | 7.03 | 7.47 | 1.9 | 7.26 | 4.47 | 1.09 | 3.28
TTACCAAGGTGAAAGCTCGTTGATGCACGCCTTG | 0.13 | 0.342 | 0.28 | -0.23 | 0.617 | 1.38 | 0.107 | -0.644
ACTAGCAGGCCATGTTTGGGTCACTCAAACAAAG | 1.98 | 2.04 | 1.42 | -0.345 | 0.614 | 2.24 | 1.21 | -0.169
TCTAGTTGGTCACGGAGGTCACGCACGACGGGTA | 4.76 | 5.46 | 5.23 | 1.28 | 6.17 | 4.05 | 3.31 | 3.06
ATCGAAAGCTCGACGAGGTGAGTATACACCGTTT | -0.193 | -0.12 | 0.303 | -0.125 | 0.189 | 1.02 | 0.249 | -0.291
TCTTGTAGATCAGCAGCTTAAGAAAGCTGGCCAA | -0.684 | -0.435 | -0.915 | 0.258 | -0.355 | -0.626 | -0.605 | -0.685

Sequence | PBM binding z-score [1] | PBM binding z-score [2] | PBM binding z-score [3] | PBM binding z-score [4] | PBM binding z-score [5] | PBM binding z-score [6] | PBM binding z-score [7] | PBM binding z-score [8]
CGAACTAGGTCCAGGACAGTGAATCTCCGCACGC | -0.206 | -0.326 | -0.183 | 0.703 | -0.387 | 0.749 | 0.778 | 0.133
CCTAGCAGGCCAGGGCCACTCAAGCATTTCGCTT | -0.124 | -0.441 | -0.124 | -0.762 | -0.718 | -0.482 | -0.794 | -0.946
ATCTCTAGGTAAAAGTTAAGTGAATCCCGAGGAT | -0.425 | 0.121 | 0.586 | -0.231 | 0.0332 | 0.344 | -0.106 | 0.265
GCATATAGGTAATAAAAGGTGAAAGTCCGATTGT | 1.63 | 0.972 | 0.621 | 0.496 | 1.53 | 2.61 | -0.141 | 0.166
TGTCAAAGTGCAAAGGTAACGTAAGTATCCACAC | 1.33 | 2.55 | 1.78 | 0.968 | 2.55 | 1.94 | -0.723 | 0.351
CCAGACAGGTGAAAGGTAACTCAGTCTGGTACGC | 0.781 | 1.39 | 0.817 | 0.137 | 2.13 | 0.824 | -0.156 | -0.251
ATATGTAGGCTAAGGGTCATTCAGGTTGGTTCGC | 3.85 | 3.93 | 2.76 | 2.03 | 4.31 | 3.16 | 1.17 | 3.63
CGGCCAAGGTCAATGCTAGGTCAGTGAAAGCATT | 4.9 | 7.57 | 6.96 | 3.65 | 5.16 | 4.29 | 2.46 | 2.22
GCGACTGGGGCATCAACAGGTTACCATAACTTAA | 1.25 | 0.983 | 0.509 | 0.306 | 0.415 | 0.721 | -0.0396 | -0.142
GCTTGTAGATCAAGGTAAAGAAAGACTAAGCTAA | -0.851 | -0.145 | -0.335 | -0.256 | -0.197 | 0.48 | -0.807 | -0.505
CGAACGAGGGCATGAGTTCATAGCAAATGCCGAT | 2.53 | 3.42 | 2.88 | 3.85 | 3.03 | 2.73 | 0.469 | 6.18
GCTAGCAGGCCATTTGCGTCACTCAATGACGGGC | -0.848 | -0.404 | -0.336 | -0.115 | -0.347 | -0.649 | -0.795 | -0.529
CCTGCTAGGTCAATGGTCAGCTTAAGCAGCTCGC | 3.14 | 3.62 | 4.2 | 2 | 2.25 | 2.31 | 0.712 | 0.066
CGTCCAAGGTCAGCATGTCAGTGAAAGCGACGTG | 3.99 | 5.21 | 6 | 2.51 | 4.01 | 3.54 | 2.02 | 0.761
CCTCGGAGGACAGAAGGACAGAGCTGTCCGCTTT | 0.278 | -0.0569 | 0.674 | -0.277 | -0.555 | 0.672 | -0.622 | -0.357
CCTATTAGTTGACCATAAGTGCAACCGAAGCTCG | 1.59 | 0.741 | 0.841 | 1.18 | 0.751 | 0.954 | 1.18 | 1.81
CCTAGCAGGCCAGGGTGACTCAAGCATTTCGCTT | 0.018 | -0.0591 | -0.113 | -0.702 | -0.00102 | 0.244 | -0.395 | -0.814
TAGCCTAGGTCACTCAGGGGCCAGTATAGAAAGC | 3.61 | 5.91 | 5.25 | 0.581 | 2.94 | 3.17 | 0.528 | 0.664
TCATAGAGGTAAATGCTAGGTGAAAGTCCGATCT | 0.335 | 0.753 | 0.235 | 0.932 | 0.849 | 1.94 | 0.361 | -0.248

Sequence | PBM binding z-score [1] | PBM binding z-score [2] | PBM binding z-score [3] | PBM binding z-score [4] | PBM binding z-score [5] | PBM binding z-score [6] | PBM binding z-score [7] | PBM binding z-score [8]
CCTATTACTTGACCATAAGGGCAACCGAAGCTCG | 1.99 | 0.821 | 1.15 | 0.77 | 0.915 | 1.84 | 1.86 | 1.23
CCTACTGGGCCATGAGGTCATTGATATCAACGTT | 3.32 | 3.54 | 2.78 | 1.42 | 3.58 | 3.97 | 4.36 | 4.75
CCAGACAGGTGAGAAGGAAACTCAGCCTCGATTA | -0.0325 | 0.209 | 0.469 | -0.203 | 0.154 | -0.307 | 0.13 | -0.0277
GGAACGAGGGCATTCGAGTTGATATCATGGCGAT | 0.726 | 1.25 | 1.52 | 2.79 | 0.858 | 3.38 | -0.359 | 2.91
ACTATTAGTGGACTTAGGGCAACCGATACGACGC | 0.427 | 0.269 | 0.779 | 0.397 | 0.286 | 1.17 | 0.136 | 0.0269
ATCTCTAGGTAACGAAGTTCAGTGAATGCCGAAC | 1.38 | 0.591 | 0.883 | 0.137 | 0.413 | 0.946 | 0.14 | 1.27
AGAATGAGGTTACCAATGATCAGGGAAACGCTTG | 0.796 | 2.23 | 1.63 | 0.994 | 2.62 | 2.61 | 0.788 | 0.0566
GCATATAGGTAATCCAAGGTGAAAGTCCGATTGT | 0.964 | 0.387 | 0.453 | 0.551 | 0.399 | 4.57 | 1.35 | 0.0892
AGTCAAAGTTCACTAGGTAACGTTAGATTCAGCT | 3.56 | 4.93 | 5.57 | 4.15 | 4 | 2.05 | 0.157 | 3.87
TCTCGGAGGACACGAAGGTCAGAGCCTTCCAGAG | 3.54 | 3.52 | 4.07 | 0.518 | 2.04 | 2.66 | 0.555 | 1.24
TGTCAAAGTTCAAACGTAACGTAAGTATCCACAC | 3.89 | 5.71 | 6.15 | 4.86 | 5.15 | 2.12 | -0.319 | 4.63
ATCGAAAGGTCGTGAGGTGAGAATACAGAAAGGC | 3.14 | 4.62 | 3.89 | 1.28 | 5.3 | 3.49 | 1.44 | 0.87
ACAGACAGGTGATTGAAGGTAACTCAGCTGGACG | -0.184 | 0.204 | 0.419 | -0.0738 | 0.195 | 1.92 | -0.247 | -0.308
TTACCATGGTGAAAGGTCGTTGATGCACGCCTTG | 2.03 | 2.17 | 1.04 | 0.434 | 3.19 | 1.64 | 0.0302 | 1.19
CCTATTAGTTGACCATAAGGGCGACCGAAGCTCG | 1.12 | 0.591 | 0.438 | 0.516 | 0.491 | 0.798 | 0.626 | 0.694
CAAACTAGGTCACCGGAAGGTCTAAGTCCGCATG | 4.28 | 5.48 | 5.56 | 1.58 | 3.87 | 3.88 | 2.22 | 1.68
AGAATGAGGTTAAGATCAGCGAAACAGAATACAT | 0.64 | 1.9 | 1.45 | 0.594 | 2.39 | 2.27 | 0.587 | 0.524
CGTACTGGGCCAAGGTCATTGATCAGTCAAAGCA | 3.36 | 3.89 | 3.26 | 1.57 | 3.05 | 3.42 | 2.56 | 3.55
TCTGCTAGGGCAACGATGGTCAGCTAATCTGCTA | 0.762 | 0.579 | 0.934 | -0.149 | -0.0028 | 0.381 | -0.978 | -0.735
